Screens deposited in PubChem BioAssay by Sanford-Burnham Center for Chemical Genomics.
CRFBP-R2 block = blocks CRF-induced signaling of the CRF-BP/CRF-R2 complex | AID 588475 | HEK293 CRF-R2/CRF-BP, CRF-induced calcium fluorescence | 350,000 compounds, 0.59% hits | inhibition, % at 11.8 µM;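 active = inhibition of the ligand-induced calcium signal above about 50% at the single tested concentration, limit read from the data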
CRFBP-R2 agonist = CRF-BP/CRF-R2 complex agonism | HEK293 CRF-R2/CRF-BP, calcium dye fluorescence (FLIPR); percent of saturating CRF peptide response | activation, % at 13.2 µM | 350,000 compounds, 0.46% hits | AID 588473;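 active = activation of at least 50%, plus an integration ratio under a set limit after plate pattern correction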;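 also: plate controls were neutral control wells without compound for no effect and CRF at EC100 for full effect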
H9c2 protect = protects H9c2 cardiomyocytes from peroxide injury; H2O2 injury protection, ATPLite, 2 h; protection from H2O2 cell death, % at 20 µM; 360,000 compounds, 0.63% hits; AID 588492;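 active = compounds giving at least 50% protection of heart cells from peroxide-induced death in the single-dose screen, raw or plate-pattern-corrected value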;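 also: 0% = DMSO wells with peroxide and 100% = DMSO wells without peroxide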
hiPSC survival = enhancers of human iPSC single-cell survival; hiPSC single-cell survival, ATPlite luminescence; 100% = ROCK inhibitor wells, 0% = DMSO; survival enhancement, % at 20 µM; 360,000 compounds, 0.044% hits; in the data active = survival enhancement above about 18%;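 also: cells exposed to compounds for 16 hours before the ATP read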
SKN-1 block = C. elegans SKN-1 inhibition. C. elegans VP596 Pgst-4::GFP/RFP ratio, acrylamide-induced, 24 h. inhibition, % at 21.8 µM. 360,000 compounds, 0.49% hits. AID 624304;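 active = interference check ratio from 0.5 to 1.5 plus GFP to RFP signal ratio inhibition reaching or exceeding a fixed threshold, cut at about 30% in these data, passing the limit was not always enough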
TAG inh = reduces triacylglycerol accumulation in H9c2 cells; Nile Red lipid (TAG) fluorescence; cells loaded with 200 µM oleic acid; inhibition, % at 12.5 µM; 230,000 compounds, 0.66% hits; AID 651582;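 active = pattern-corrected inhibition of lipid staining of at least 50% with the nuclear-stain viability signal not falling by more than 50%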;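 also: 0% = DMSO wells and 100% = triacsin C control wells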
An asterisk follows results filed as active; / = no result given. Rows were chosen to be rich in hits. Some 2.5% of all compounds tested hit in one or more screens of this group.

SMILES	CRFBP-R2 block	CRFBP-R2 agonist	H9c2 protect	hiPSC survival	SKN-1 block	TAG inh
C[N+]1(C)CCCC(OC(=O)C(O)(c2ccccc2)c2ccccc2)C1 (stereo unspecified)	-4	0	-4	1	98	9
c1ccc(-c2nnc(CSc3nnc(-c4cccs4)o3)o2)cc1	-7	0	3	5	1	/
C=C1CCN(C(C(=O)OC)C(C)C)S(=O)(=O)c2ccccc21 (stereo unspecified)	-3	0	9	-1	23	-3
O=C(Nc1nnc([C@@H]2C[C@H](O)[C@@H](CO)O2)s1)c1c(F)cccc1F	/	/	8	0	-3	11
CCOC(=O)c1c(-c2ccc(-c3ccccc3)cc2)csc1NC(=O)CNCCN(C)C	-3	0	-21	0	52*	/
CCc1ccc(/C=C/C(=O)c2cc(Br)ccc(=O)c2O)cc1	-6	-3	10	7	8	/
COC(=O)[C@]12CCCCC=C1N(CCc1ccc(OC)c(OC)c1)C(=O)[C@H](CC(=O)NCC1CCCCC1)C2	/	/	/	/	-8	/
O=C(Nc1cccc(Cl)c1)c1cc(N=Nc2ccc([N+](=O)[O-])cc2Cl)ccc1O	69*	31	-21	-1	2	/
COc1ccc(-c2nc(NC(=O)c3ccc(OCC(=O)N4CCOCC4)c(OC)c3)sc2C)cc1	-5	-2	62*	0	12	/
N#C/C(=N\Nc1ccccc1Cl)C(=O)c1ccccc1	85*	38	-9	-2	-8	4
CCc1oc2ccccc2c1C(=O)c1cc(Br)c(O)c(Br)c1	55*	0	-28	6	-2	-7
O=C(N/C(=C\c1cccc(Br)c1)C(=O)N1CCCCC1)c1ccco1	-13	1	2	1	-8	/
O=C1CCC(C(=O)Nc2ccccc2N2CCCC2)=NN1	-1	1	-1	0	4	-1
CC(Oc1ccccc1)C(=O)Nc1nc(-c2ccccn2)cs1 (stereo unspecified)	-8	-1	52*	0	-20	-46
Cc1ccc(C)c(NC(=O)C(C)N2C(=O)c3ccccc3C2=O)c1 (stereo unspecified)	18	0	1	0	-3	2
CC/C(=N\Nc1ccc([N+](=O)[O-])cc1)c1ccccc1	-19	0	-22	1	35*	12
O=C(O)CN1C(c2ccccc2O)Nc2ccc(Br)cc2C1c1ccccc1 (stereo unspecified)	63*	-2	7	1	2	/
Cc1cc(Br)cc(C=Nc2ccc(N3CCOCC3)cc2)c1O	6	0	84*	2	12	7
O=c1cc(Cc2ccc([N+](=O)[O-])cc2)[nH]c(=O)[nH]1	57*	1	0	4	-9	-20
CCn1c(C)c(C)c2cc(C(=O)N3CCN(c4ccccc4)CC3)ccc21	-10	0	-1	3	46*	/
O=C(NCC(=O)N(c1cccnc1)C(C(=O)NC1CCCC1)c1ccco1)c1cccs1 (stereo unspecified)	-1	-1	-1	5	-12	1
c1ccc(-c2cnn3c(-c4ccccc4)c(-c4ccccc4)nc3n2)cc1	-202	220*	-1	1	-20	-35
CCNC(=O)C1(C)CCN1CCC(=O)c1ccc(C)cc1 (stereo unspecified)	/	/	3	2	12	-9
N#Cc1cccnc1N1CCN(C(c2ccnc3ccccc23)c2nnnn2-c2ccc3c(c2)OCCO3)CC1 (stereo unspecified)	/	/	/	0	7	/
COc1ccc(C(=O)N/C(=C\c2ccco2)C(=O)OCc2ccco2)cc1	14	2	-2	0	10	5
SMILES	CRFBP-R2 block	CRFBP-R2 agonist	H9c2 protect	hiPSC survival	SKN-1 block	TAG inh
COc1ccccc1/C=C/C=N/N1CCN(Cc2ccc(Cl)cc2)CC1	18	-2	-8	-2	36*	/
Cc1nc(N)sc1-c1csc(Nc2cccc(C(=O)O)c2)n1	6	0	12	0	16	5
O=C(c1ccc(-c2nc3ccccc3s2)o1)N1CCN(c2ccccc2O)CC1	16	-3	52*	0	12	15
CCCCCC(=O)N1CC2(CC(c3cccc(NC(=O)CC)c3)=NO2)C[C@H]1C(N)=O (stereo partly specified)	79*	3	8	0	17	22
COc1ccc(S(=O)(=O)n2ccc(-c3ccc(OCCN(C)c4ccccn4)cc3)n2)cc1	8	4	-6	-2	45*	-32
O=C(Nc1nc2ccccc2s1)c1cc(-c2ccco2)nc2ccccc12	-90	0	-8	-1	5	/
Cc1ccc2nc(-c3ccc(Cl)cc3)c(Cc3ccccn3)n2c1	/	/	/	0	18	/
COc1ccc(-c2cc(C(F)F)n3ncc(C(=O)Nc4ccc(C(=O)N5CCOCC5)cc4)c3n2)cc1	16	-1	71*	2	-8	45
O=C(Nc1ccon1)c1sc2cc(F)ccc2c1Cl	1	2	-8	-4	10	3
COc1cccc2c(SCC(=O)N/N=C/c3ccc(O)c(O)c3)cc(C)nc12	29	-3	67*	-1	0	/
O=C(CSc1nc2ccccc2c(=O)[nH]1)c1ccc(O)cc1O	0	1	67*	-3	2	-1
CC(=O)Nc1ccc(Sc2ncccc2C(=O)Nc2cc(Cl)cc(Cl)c2)cn1	-40	10	12	-1	7	/
CCOC(=O)NC(O)C(=O)c1cccs1 (stereo unspecified)	65*	0	28	6	19	6
CCC1OC(=O)C(C)C(OC2C[C@@](C)(OC)C(O)C(C)O2)C(C)C(O[C@@H]2OC(C)CC(N(C)C)C2O)[C@](C)(O)CC(C)C(=NOCOCCOC)C(C)C(O)[C@]1(C)O (stereo partly specified)	89*	-1	5	-1	-1	1
COC(=O)C(CC(=O)c1cccc(OC)c1)c1ccc(F)cc1 (stereo unspecified)	55*	0	6	0	-3	-14
CCCNC(=O)C1(C)CCCN(Cc2ccc(C(F)(F)F)cc2)C1 (stereo unspecified)	/	/	2	-1	15	-18
O=C(NCCc1csc(-c2ccccc2)n1)c1c(F)cccc1Cl	88*	-1	4	-2	12	/
COC(=O)/C=C/c1ccc2c(c1)OCO2	1	-2	-4	-1	-1	11
Cc1ccc(-c2cc(C(=O)NNC(=O)c3csc(N4CCOCC4)n3)c3ccccc3n2)cc1	4	0	22	-1	-19	21
COC(=O)c1ccc(CNC(=O)COC(=O)/C=C/c2cccc(OC)c2)cc1	-1	-1	-6	-3	-1	-1
O=[N+]([O-])c1ccc(NN=C(Oc2ccccc2)c2ccc([N+](=O)[O-])cc2)cc1	-59	29	-6	-1	-3	-17
O=C(c1cnn2c(C(F)(F)F)cc(-c3ccco3)nc12)N1CCCc2ccccc21	-13	-5	6	-2	37*	-4
